Screens from PubChem.
Rows were chosen to be rich in hits. Some 21% of all compounds tested hit in one or more screens of this group.
SARS PLpro yeast: qHTS of Yeast-based Assay for SARS-CoV PLP | S. cerevisiae expressing SARS-CoV PLpro, growth rescue | Potency, µM (highest dose often 32.9 µM), for the others: top-dose activity, positive = growth rescue, usual class: activators | hit rate 0.19% among 330,000; note: potency is the fitted concentration of half-maximal effect; 0% is about no effect; nearly all actives have a fitted effect of over 55% in size
NS1 function inh: qHTS Assay for Inhibitors of Influenza NS1 Protein Function; hit rate 0.4% among 270,000; Potency, µM (highest dose often 46.1 µM), without a hit: top-dose activity, positive = more growth; note: potency is the fitted concentration of half-maximal effect; actives are rising curves; nearly all actives have a fitted effect of over 50% in size
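In this qHTS, NS1 from influenza A is expressed in budding yeast, where it slows growth. Cells are switched from glucose to 2% galactose medium (pH 6.0, -URA), treated with compound, and growth recovery is read at OD600.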
Cycloheximide cs: Cycloheximide Counterscreen for Small Molecule Inhibitors of Shiga Toxin; max response, %; hit rate 12% among 300,000; cell reporter, cycloheximide protein synthesis inhibition counterscreen; in the data active = max response mostly above about 13%, no sharp cut-off; inactive = mostly below about 14%; note: read at 38.3 µM for the half of the compounds with a filed dose; 0% is about no effect
Pf growth 96h: Primary qHTS for delayed death inhibitors of the malarial parasite plastid, 96 hour incubation | Potency, µM (doses to about 28.7 µM), for inactives: at the highest dose activity change, negative = inhibition, most hits filed as inhibitors | AID 504834, 2011 | hit rate 6.9% among 320,000 | P. falciparum luciferase reporter growth, 96 h; active = well fitted inhibition curve with a large enough effect; inconclusive = small, poorly fitted or top-dose-only effect, or another doubt; inactive = no such curve, though single readings can be large or run the other way; note: potency is the fitted concentration of half-maximal effect; % is set by controls: 0 for no effect and ±100 for the full control effect
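Infected RBCs, 2% Hct / 0.05% parasitemia final; luciferase-reporter P. falciparum; cpd 96 h, 37 C, 5% CO2; luciferase detection reagent; luminescence.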
Shiga inhibitor: A qHTS for Small Molecule Inhibitors of Shiga Toxin; inhibition, % at 38.7 µM; hit rate 9.2% among 290,000; Vero cells, Shiga toxin protein synthesis inhibition reporter; in the data active = inhibition mostly above about 28%, no sharp cut-off; inactive = mostly below about 43%; note: 0% is about no effect
Pf growth 48h: Primary qHTS for delayed death inhibitors of the malarial parasite plastid, 48 hour incubation; AID 504832, 2011; Potency, µM (highest dose often 28.7 µM), inactives show at the highest dose activity change, negative = inhibition, usual class: inhibitors; hit rate 5.9% among 310,000; P. falciparum luciferase growth in erythrocytes, 48 h; active = well fitted inhibition curve with a large enough effect; inconclusive = small, poorly fitted or top-dose-only effect, or another doubt; inactive = no such curve, though single readings can be large or run the other way; note: potency is the fitted concentration of half-maximal effect; % is set by controls: 0 for no effect and ±100 for the full control effect
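First compound was added to culture medium, then infected red cells at 0.1% parasitemia and 2% hematocrit (final). After incubation at 37 C under 5% CO2, luciferase detection reagent was dispensed and light output recorded.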
* = called active by the depositor; i = inactive; ? = inconclusive; . = not tested or not shown; + = active, no number. Unless noted, calls come from the whole dose curve.

SMILES | SARS PLpro yeast | NS1 function inh | Cycloheximide cs | Pf growth 96h | Shiga inhibitor | Pf growth 48h
O=[N+]([O-])c1ccc(S(=O)(=O)Cc2ccccc2)c2nonc12 | . | 7% | . | . | . | .
CCOC(=O)c1cn(-c2c(C)n(C)n(-c3ccccc3)c2=O)c2c(F)c(F)c(F)cc2c1=O | 2% | -3% | -4 | 5% | -6 | -5%
CCCNC(=O)c1cn(CC)c2cc(N3CCN(C)CC3)c(F)cc2c1=O | 0% | 2% | -1 | ? | -10 | .
C=CCON/C(CCC)=C1\C(=O)C(C(=O)OC)C(C)(C)CC1=NC (configuration not stated) | 0% | . | 9 | -15% | 19 | 5%
Cc1ccccc1OCC(=O)OCC(=O)c1ccc(OCc2ccccc2)cc1 | 12% | -1% | 59* | -13% | 81* | 123%
Clc1ccc(-c2cn3cccnc3n2)cc1 | 1% | -7% | 19* | 109% | 22 | .
CC(=O)c1ccc(N2CCN(S(=O)(=O)c3c(C)[nH]c(C)c3C(=O)N3CCCCC3)CC2)cc1 | 1% | -18% | 19* | 14% | 17 | ?
N#Cc1ccccc1 | -2% | . | . | -9% | . | 13%
COc1ccc(CNc2nc(NCc3ccc(OC)cc3)c3ncn(C4CCCCC4)c3n2)cc1 | . | . | 49* | . | 37* | .
O=C(Nc1ccccc1)c1ccc2snnc2c1 | 0% | -1% | 25* | -1% | 67* | 34%
O=P(O)(O)c1ccccc1 (tested in a mixture with another compound) | . | 6% | . | . | . | .
C=CCn1c(=NC(=O)c2ccc(S(=O)(=O)N3CCCc4ccccc43)cc2)sc2cc(S(N)(=O)=O)ccc21 | 11% | ? | -5 | 4.7µM* | -4 | 5.2µM*
COc1ccccc1C(=O)OCC(=O)NC1CCCC1 | 3% | 5% | 61* | 10% | 64* | 2%
CC(C)(C)CN1CCC(Oc2cccc(C(=O)NCCCOc3cccnc3)c2)CC1 | ? | -5% | -3 | 54% | -5 | ?
CSc1nc2ccc(Br)cc2[nH]1 | -3% | -45% | 10 | ? | 18 | 23%
CCOc1cc(/C=C/c2nc3ccccc3c(=O)[nH]2)ccc1O | -3% | 4% | 45* | -2% | 50* | .
Cc1ccc2[nH]c(C(=O)N3CCOCC3)cc2c1 | -5% | 8% | + | -6% | 17 | 3%
O=C(CSc1nnc(CNC(=O)c2c(F)cccc2F)o1)NCc1ccco1 | 2% | 11% | 1 | 0% | -10 | -16%
COc1cccc(C(=O)OCC(=O)N2CCc3ccccc3C2)c1 | -12% | . | . | . | . | .
CCn1c(S(=O)(=O)O)nc2ccccc21 | -1% | -1% | 0 | 0% | 17 | 42%
COc1ccc(OC)c(C(=O)COC(=O)c2c(OC)cccc2OC)c1 | 3% | -8% | -1 | -1% | -17 | -23%
Cc1ccccc1Nc1nc(N)nc(CSc2ccc(F)cc2)n1 | -7% | . | 48* | 299% | 112* | i
CCOC(=O)c1cnn(-c2ccccc2)c1N | 2% | -9% | 31* | 26% | 34 | .
CCC1=C2CC[C@H]3C(=O)N(c4ccccc4)C(=O)[C@H]3[C@H]2[C@@]2(C)C(=NCc3ccccc3)OC(=O)N2C1=O | -2% | 0% | -5 | ? | -7 | ?
Cc1ccc(C(=O)NCCS(=O)(=O)N2CCN(c3ccccc3F)CC2)cc1[N+](=O)[O-] | 4% | -14% | -1 | 5% | -7 | 5%
COc1ccc(CCC(=O)Nc2ncc(C)s2)cc1OC | -1% | -3% | 7 | ? | -5 | ?
